Records with an inconclusive call do not appear. The list shows a part of the results. The source made the active and inactive calls. Unless noted, the call rests on the fitted dose curve; in most records, active means well fitted curve in the direction sought with a large enough effect; inconclusive means small, poorly fitted or top-dose-only effect, or another doubt; inactive means no such curve, though single readings can be large; an effect the other way counts as inactive or inconclusive.
Legend:
[1] = Cytometric Cell-Based qHTS for Inhibitors of the mTORC1 Signaling Pathway in MEF (Tsc2-/-, p53-/-) Cells (AID 2660);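 further: Tsc2 and p53 null MEFs carrying empty vector with compound for 24 h; percent of cells above a phospho-rpS6 to PI ratio cutoff in each well; series mostly up to about 38 µM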
Summary of the method: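 Cells are plated, treated with compound for 24 hrs at 37 degree Celsius, then fixed, blocked and immunostained for phospho-rpS6 Ser235/236. Propidium iodide counterstain follows. Per-well % positive cells is derived from the PI-normalized phospho-S6 signal.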

[2] = High Content Imaging Cell-Based qHTS for Inhibitors of the mTORC1 Signaling Pathway in MEF (Tsc2-/-, p53-/-) Cells (AID 2666);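 further: percent of cells scored positive for phospho-rpS6 Ser235/236 immunostaining by imaging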
Summary of the method: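 Tsc2-/-, p53-/- MEFs (empty-vector stable) grown in DMEM + 10% FBS were exposed to compounds for 24 hrs at 37 degree Celsius, fixed, and stained with Alexa-488 anti-phospho-rpS6 Ser235/236 plus Hoechst. Imaging gave the percentage of positive cells per well.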

[3] = High Content Imaging Cell-Based qHTS for Inhibitors of the mTORC1 Signaling Pathway in MEF Cells (AID 2667);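 further: Tsc2-/- p53-/- MEFs stably re-expressing wild-type Tsc2 exposed 24 h; series mostly up to about 38 µM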
Summary of the method: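 Tsc2-/-, p53-/- MEFs stably re-expressing WT Tsc2, grown in DMEM + 10% FBS, were treated with compounds for 24 hrs at 37 degree Celsius, fixed, and stained with Alexa-488 phospho-rpS6 Ser235/236 antibody plus Hoechst; results given as % positive cells.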

[4] = Cytometry Cell-Based qHTS for Inhibitors of the mTORC1 Signaling Pathway in MEF cells (AID 2668);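 further: Tsc2-/- p53-/- mouse embryonic fibroblasts stably re-expressing wild-type Tsc2; percent cells positive for phospho-rpS6 Ser235/236 relative to propidium iodide stain; series mostly up to about 38 µM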
Summary of the method: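 In MEFs grown in DMEM + 10% FBS, a 24 hrs compound exposure preceded imaging of phospho-rpS6 Ser235/236 by laser-scanning cytometry.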

[5] = Validation screen for small molecules that induce DNA re-replication in MCF 10A normal breast cells (AID 463097); further: nearly all actives have a fitted effect of over 60% in size; further: potency means the concentration at half of the fitted maximal effect
Summary of the method: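 Following 48 hr compound incubation (37 C, 5% CO2), MCF 10A cells receive Hoechst for 40 min at 37 C. Nuclei are then scanned (excitation 405 nm, emission 500-530 nm) for total fluorescence intensity.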

[6] = biological target: Ubiquitin carboxyl-terminal hydrolase 2 (Homo sapiens) (UniProt O75604); experiment: qHTS Validation Assay for Inhibitors of Ubiquitin-specific Protease USP2a Using CHOP2 as the Reporter (AID 463106)
Chain of Ubiquitin carboxyl-terminal hydrolase 2 (Homo sapiens) (O75604 whole entry, looked up): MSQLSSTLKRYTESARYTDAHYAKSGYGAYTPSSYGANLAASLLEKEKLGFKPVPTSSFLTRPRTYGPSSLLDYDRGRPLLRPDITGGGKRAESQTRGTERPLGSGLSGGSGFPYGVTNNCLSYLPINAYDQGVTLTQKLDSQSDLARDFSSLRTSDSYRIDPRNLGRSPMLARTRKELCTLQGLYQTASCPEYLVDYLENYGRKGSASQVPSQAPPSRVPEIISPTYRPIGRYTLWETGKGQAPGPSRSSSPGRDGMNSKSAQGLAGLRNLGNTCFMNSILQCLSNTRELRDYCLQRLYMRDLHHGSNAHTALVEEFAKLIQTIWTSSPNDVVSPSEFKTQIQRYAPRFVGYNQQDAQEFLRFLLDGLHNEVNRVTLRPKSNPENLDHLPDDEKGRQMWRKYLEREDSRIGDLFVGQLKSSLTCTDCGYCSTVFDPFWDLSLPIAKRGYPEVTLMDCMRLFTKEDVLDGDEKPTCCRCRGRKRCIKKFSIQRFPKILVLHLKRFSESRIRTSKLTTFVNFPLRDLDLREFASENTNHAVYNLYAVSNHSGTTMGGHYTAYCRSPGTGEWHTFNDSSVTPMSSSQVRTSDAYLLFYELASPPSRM
Summary of the method: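 Readout was coupled fluorescence (Ex 485/Em 531 nm), read 60 min after adding 25 nM final Ub-CHOP2 and 25 nM reporter substrate. Beforehand, 10 nM final USP2 core had 30 min at RT with compound in pH 8.0 buffer. Curves were fitted after normalization to NEM and flagged for artifacts using time-zero reads.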

[7] = biological target: DNA polymerase III PolC-type (Bacillus subtilis (strain 168)) (UniProt P13267); experiment: qHTS Validation Assay for the Inhibitors of DNA Replication in Gram-Positive Bacteria (AID 485295); further: potency means the concentration at half of the fitted maximal effect
Chain of DNA polymerase III PolC-type (Bacillus subtilis (strain 168)) (P13267 whole entry, looked up): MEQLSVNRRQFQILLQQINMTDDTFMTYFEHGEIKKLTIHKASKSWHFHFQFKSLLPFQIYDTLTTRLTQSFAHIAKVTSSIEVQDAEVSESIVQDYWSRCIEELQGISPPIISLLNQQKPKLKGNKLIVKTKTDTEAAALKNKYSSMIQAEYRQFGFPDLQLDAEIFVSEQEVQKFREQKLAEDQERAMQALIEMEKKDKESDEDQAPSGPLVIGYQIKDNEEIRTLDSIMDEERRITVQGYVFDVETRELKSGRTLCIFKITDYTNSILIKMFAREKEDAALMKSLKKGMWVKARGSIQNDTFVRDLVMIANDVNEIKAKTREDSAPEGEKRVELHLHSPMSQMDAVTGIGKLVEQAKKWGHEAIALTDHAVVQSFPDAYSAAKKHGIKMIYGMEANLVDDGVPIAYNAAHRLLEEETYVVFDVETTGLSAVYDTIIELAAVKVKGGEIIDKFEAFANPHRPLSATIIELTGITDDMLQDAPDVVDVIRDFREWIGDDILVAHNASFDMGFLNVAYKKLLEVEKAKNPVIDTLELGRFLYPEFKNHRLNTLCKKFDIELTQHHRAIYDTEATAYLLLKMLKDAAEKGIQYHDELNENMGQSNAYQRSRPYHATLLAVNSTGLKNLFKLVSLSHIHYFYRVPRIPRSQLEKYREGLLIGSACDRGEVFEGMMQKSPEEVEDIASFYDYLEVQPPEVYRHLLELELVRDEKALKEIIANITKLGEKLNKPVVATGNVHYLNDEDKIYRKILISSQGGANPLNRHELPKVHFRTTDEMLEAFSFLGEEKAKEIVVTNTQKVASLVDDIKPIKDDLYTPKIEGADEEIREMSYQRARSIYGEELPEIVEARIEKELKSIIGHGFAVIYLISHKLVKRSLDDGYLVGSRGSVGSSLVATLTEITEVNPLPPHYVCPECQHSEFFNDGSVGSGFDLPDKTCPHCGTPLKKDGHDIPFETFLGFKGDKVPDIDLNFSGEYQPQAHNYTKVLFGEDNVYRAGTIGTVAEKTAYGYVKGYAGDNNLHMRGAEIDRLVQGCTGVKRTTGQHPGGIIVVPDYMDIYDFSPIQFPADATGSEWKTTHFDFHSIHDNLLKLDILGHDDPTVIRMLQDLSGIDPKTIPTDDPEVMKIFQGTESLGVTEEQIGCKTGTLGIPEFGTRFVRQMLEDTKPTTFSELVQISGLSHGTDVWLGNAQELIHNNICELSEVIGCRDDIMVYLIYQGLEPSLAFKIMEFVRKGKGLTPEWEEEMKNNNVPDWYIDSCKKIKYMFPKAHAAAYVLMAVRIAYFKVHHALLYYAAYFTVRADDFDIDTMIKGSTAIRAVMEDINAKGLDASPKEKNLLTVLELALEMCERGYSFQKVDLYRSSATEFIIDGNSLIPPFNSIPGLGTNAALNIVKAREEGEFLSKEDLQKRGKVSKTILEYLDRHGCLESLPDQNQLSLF
Summary of the method: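 Inhibition of DNA synthesis by the reconstituted PolC holoenzyme, monitored through PicoGreen staining of dsDNA formed from ssM13Gori, dNTPs and NTPs, with compound preincubation and room-temperature reaction.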

[8] = biological target: Tumor susceptibility gene 101 protein (Homo sapiens) (UniProt Q99816); experiment: qHTS Validation Assay for Iinhibitors of HIV-1 Budding by Blocking the Interaction of PTAP/TSG101 (AID 485342; calls by dose curve)
Chain of Tumor susceptibility gene 101 protein (Homo sapiens) (Q99816 whole entry, looked up, the tested form may be a part): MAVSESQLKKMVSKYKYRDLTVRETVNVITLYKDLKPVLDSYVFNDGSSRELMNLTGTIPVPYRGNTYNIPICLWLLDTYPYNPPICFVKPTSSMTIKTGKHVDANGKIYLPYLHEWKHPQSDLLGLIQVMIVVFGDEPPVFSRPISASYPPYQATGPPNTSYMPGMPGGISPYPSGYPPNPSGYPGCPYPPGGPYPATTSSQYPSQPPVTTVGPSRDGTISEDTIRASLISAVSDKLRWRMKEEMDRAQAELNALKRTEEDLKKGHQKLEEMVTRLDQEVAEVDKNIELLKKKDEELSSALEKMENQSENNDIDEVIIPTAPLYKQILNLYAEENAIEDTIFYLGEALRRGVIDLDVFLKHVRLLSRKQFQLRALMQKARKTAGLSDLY
Summary of the method: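 Compound wells held the Tsg101 binding domain (10 uM) and a FITC-conjugated PTAP peptide (50 nM) in buffer at pH 7.5 containing 0.15 M NaCl and 0.01% Tween 20; polarization was recorded after 20 min, r.t.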

[9] = qHTS Validation Assay to Find Inhibitors of Chronic Active B-Cell Receptor Signaling (AID 485345; active means well fitted curve in the direction sought with a large enough effect in the main read-out, with a control signal flat, not every such curve was filed as active)
Summary of the method: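 Read-out: ratio of filter-corrected green (IkappaBalpha fusion) to red (native) luciferase signal in doxycycline-induced TMD8 cells after 4 h at 37C. Titration spanned 46 uM–3 nM; Data were normalised to basal cells and 10 uM MG-132 wells.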

[10] = biological target: DNA repair nuclease/redox regulator APEX1 (Homo sapiens) (UniProt P27695); experiment: Confirmation qHTS Assay for Inhibitors of the Human Apurinic/apyrimidinic Endonuclease 1 (APE1) (AID 2572);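 further: fluorescence gain from purified APE1 cutting a TAMRA/BHQ-2 THF abasic duplex; nearly all actives have a fitted effect of over 30% in size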
Chain of DNA repair nuclease/redox regulator APEX1 (Homo sapiens) (P27695 whole entry, looked up): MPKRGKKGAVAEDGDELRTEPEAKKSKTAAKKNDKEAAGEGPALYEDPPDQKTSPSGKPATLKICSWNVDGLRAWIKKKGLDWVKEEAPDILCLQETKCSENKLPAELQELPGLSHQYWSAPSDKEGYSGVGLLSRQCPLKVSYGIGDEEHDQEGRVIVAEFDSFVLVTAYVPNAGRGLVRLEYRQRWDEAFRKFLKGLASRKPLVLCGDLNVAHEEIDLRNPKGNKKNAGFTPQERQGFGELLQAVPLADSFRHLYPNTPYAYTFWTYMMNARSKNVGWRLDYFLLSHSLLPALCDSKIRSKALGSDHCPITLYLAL
Summary of the method: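 Inhibition is measured on a short double-stranded THF-site oligo, 50 nM final, whose incision relieves BHQ-2 quenching of TAMRA. After 15 min enzyme–compound preincubation at RT, three reads a minute apart are taken.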

Measured: Potency

O=C(O)c1ccccc1Nc1cccc(OCc2ccc3ccccc3n2)c1
not listed: [9] | [10]
inactive: all other assays above

Nc1ccc(-c2ccc3ccccc3n2)cc1
active: [5] 12.6 µM
not listed: [10]
inactive: all other assays above

COc1cc(CNC(=O)CCCCCCC(C)C)ccc1O
not listed: [10]
inactive: all other assays above

CCN(CC)CCOC(=O)c1cc(Cl)c(N)cc1OC
not listed: [10]
inactive: all other assays above

Nc1nc2[nH]c(=O)cnc2c(=O)[nH]1
not listed: [10]
inactive: all other assays above

O=C(O)C1=CCCN(CCON=C(c2ccccc2)c2ccccc2)C1
not listed: [9] | [10]
inactive: all other assays above

CCN1C(=O)C=CC1=O
active: [5] 20 µM
not listed: [10]
inactive: all other assays above

COc1ccccc1N1CCN(CCCNc2c(C)c(=O)n(C)c(=O)n2C)CC1
not listed: [10]
inactive: all other assays above

Cn1c(=O)[nH]c2ncn(C)c2c1=O
not listed: [10]
inactive: all other assays above

COC1(C2=NCCN2)COc2ccccc2O1 (stereo not drawn)
not listed: [10]
inactive: all other assays above

CC1=C(C(=O)O)N2C(=O)[C@@H](NC(=O)C(N)C3=CCC=CC3)[C@H]2SC1 (stereo partly drawn)
not listed: [10]
inactive: all other assays above

C[C@H](O)C(=O)C1=Nc2c(nc(N)[nH]c2=O)NC1
not listed: [10]
inactive: all other assays above

O=c1cc(O)cc(/C=C/c2ccc(O)c(O)c2)o1
active: [7] 21.2 µM
not listed: [8] | [9] | [10]
inactive: all other assays above

Oc1cc2c(cc1O)C(c1ccccc1)CNCC2 (stereo not drawn)
not listed: [10]
inactive: all other assays above

CCOC(=O)C12CC1/C(=N/O)c1ccccc1O2 (stereo not drawn)
not listed: [10]
inactive: all other assays above

NC1CCN(O)C1=O (stereo not drawn)
inactive: all assays above

Cn1c(=O)c2c(nc(/C=C/c3cccc(Cl)c3)n2C)n(C)c1=O
not listed: [9] | [10]
inactive: all other assays above

Cc1cccc(C)c1OCC(N)C(C)C (stereo not drawn)
not listed: [10]
inactive: all other assays above

N#Cc1cc2nc(O)c(O)nc2cc1[N+](=O)[O-]
not listed: [10]
inactive: all other assays above

CC(=O)C(C)=O
not listed: [9] | [10]
inactive: all other assays above

C[C@@H](NCCc1ccc(O)cc1)[C@@H](O)c1ccc(O)cc1
not listed: [10]
inactive: all other assays above

Cc1nc(N=Nc2ccc(C(=O)O)cc2)c(COP(=O)(O)O)c(C=O)c1O
not listed: [10]
inactive: all other assays above

Cc1nc2c(OCc3ccccc3)cccn2c1CC#N
inactive: [1] | [2] | [3] | [4] | [5] | [6]

N[C@@H](CCCC(=O)O)C(=O)O
not listed: [10]
inactive: all other assays above

O=c1[nH]c2ccccc2c2ccccc12
not listed: [9] | [10]
inactive: all other assays above

COc1ccccc1N1CCN(CCCCN2C(=O)c3ccccc3C2=O)CC1
not listed: [8] | [9] | [10]
inactive: all other assays above

O=C(O)Cc1c[nH]c2ccc(O)cc12
not listed: [9] | [10]
inactive: all other assays above

CCSC(=N)N
not listed: [10]
inactive: all other assays above

CC(C)Cn1c(=O)n(C)c(=O)c2[nH]cnc21
not listed: [9] | [10]
inactive: all other assays above

NCCS(=O)O
not listed: [10]
inactive: all other assays above

O=c1[nH]c2cc(Cl)ccc2c(O)c1-c1ccc(Oc2ccccc2)cc1
not listed: [9] | [10]
inactive: all other assays above

CCCCOc1cc(CC2CNC(=O)N2)ccc1OC (stereo not drawn)
not listed: [9] | [10]
inactive: all other assays above

COc1cccc(OC)c1OCCNCC1CSc2ccccc2O1 (stereo not drawn)
not listed: [9] | [10]
inactive: all other assays above

c1ccc2nc(C3=NCCN3)ccc2c1
not listed: [10]
inactive: all other assays above

Fc1ccc(CN(C2=NCCN2)c2c(Cl)cccc2Cl)cc1
not listed: [10]
inactive: all other assays above

O=C(O)/C(=C/c1c(C(=O)O)[nH]c2cc(Cl)cc(Cl)c12)c1ccccc1
not listed: [9] | [10]
inactive: all other assays above

Nc1ccc(CCNc2ncnc3c2ncn3C2OC(CO)C(O)C2O)cc1 (stereo not drawn)
not listed: [9] | [10]
inactive: all other assays above

COc1ccc2c(c1)c(CC(=O)O)c(C)n2C(=O)c1ccccc1
not listed: [10]
inactive: all other assays above

CC(N)(C(=O)O)c1ccc(C(=O)O)cc1 (stereo not drawn)
not listed: [10]
inactive: all other assays above

OCC1NCC(O)C(O)C1O (stereo not drawn)
not listed: [10]
inactive: all other assays above

Oc1cc(O)c2c(c1)O[C@H](c1ccc(O)c(O)c1)[C@@H](O)C2
not listed: [10]
inactive: all other assays above

O=c1ccn([C@@H]2O[C@H](COP(=O)(O)OP(=O)(O)O)[C@@H](O)[C@H]2O)c(=O)[nH]1
not listed: [10]
inactive: all other assays above

N#CC(C#N)=C(N)/C(C#N)=C/c1ccc(O)cc1
not listed: [10]
inactive: all other assays above

O=C(O)C1CN(CCCP(=O)(O)O)CCN1 (stereo not drawn)
not listed: [10]
inactive: all other assays above

NCCC1CCCC(CCN)N1 (stereo not drawn)
not listed: [10]
inactive: all other assays above

c1ccc(C2CN3CCSC3=N2)cc1 (stereo not drawn)
not listed: [10]
inactive: all other assays above

Cn1cc(C(=O)OCC2CCN(CCNS(C)(=O)=O)CC2)c2ccccc21
not listed: [10]
inactive: all other assays above

O=C(O)C1CCNCC1
not listed: [10]
inactive: all other assays above

COC(=O)C(N)Cc1ccc(Cl)cc1 (stereo not drawn)
not listed: [10]
inactive: all other assays above

CC(/C=C/c1cccc(Oc2ccc(F)cc2)c1)N(O)C(N)=O (stereo not drawn)
not listed: [10]
inactive: all other assays above

Cc1nc(N=Nc2ccc(S(=O)(=O)O)cc2S(=O)(=O)O)c(COP(=O)(O)O)c(C=O)c1O
not listed: [10]
inactive: all other assays above

CCCc1c(OCCCOc2ccc(OCC(=O)O)cc2)ccc(C(C)=O)c1O
not listed: [10]
inactive: all other assays above

N[C@H](C(=O)O)[C@H](O)C(=O)O
not listed: [10]
inactive: all other assays above

Clc1nccc2c1ccc1ccccc12
not listed: [10]
inactive: all other assays above
